This passage reports composite z-score results from PubChem BioAssay.

The assay can be described thus: small-molecule microarray binders of probe aLefty2, primary screen, biochemical, biotinylated probe, 635/667 nm fluorescence (AID 1094).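 Note: score merges spot fluorescence near 667 nm with spot signal-to-noise ratio.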 Particulars: higher = more signal.
Regarding `C=CCOC(=O)[C@H]1[C@@H]2C(=O)O[C@@H](c3ccccc3)[C@@H](c3ccccc3)N2[C@@H](c2ccc(OCCOC(=O)[C@H]3C[C@H]4C(=O)N5CCC[C@H]5C(=O)N4[C@H]3c3ccc(O)cc3)cc2)[C@]12C(=O)Nc1ccccc12`, the composite z-score came out at 0.0292.
For `COCCCN1C(=O)[C@@]2(c3ccc([N+](=O)[O-])cc3)CC(=O)N(C3CCCCC3)[C@@H]2c2ccc(CO)cc21` the value was -0.0782; for `CN(C)CCCCCCNC(=O)[C@@H]1C[C@@H]2C(=O)N[C@@H](CCCCN)C(=O)N2[C@@H]1c1cccc(OCCO)c1`, 1.65; for `CC(C)c1ccc(NN2C(C(O)C(c3ccccc3)c3ccccc3)C=CC3C(=O)N(c4ccccc4)C(=O)C32)cc1` (configuration not stated), 0.0399.
With `C=C(CCCC)C(=O)CC[C@@H](OC(=O)c1cccnc1)c1ccc(CO)o1`, the composite z-score was -0.105.
`O=C(NCc1ccccc1)[C@@]1(Cc2ccccc2)N=C(c2ccc(OCCCO)cc2)O[C@H]1c1ccccc1`: the composite z-score was 0.126.
In turn, `COCCOC(=O)N1C(=O)[C@@]2(c3cc(C#Cc4ccc(OC)cc4)ccc31)[C@H](c1ccccc1OCCO)N1[C@H](c3ccccc3)[C@H](c3ccccc3)OC(=O)[C@H]1[C@@H]2C(=O)N1CCN(c2ncccn2)CC1` displayed a composite z-score of -0.115.
For `O=C1NC(=O)C2C1C=CC(C(O)Cc1ccccc1)N2Nc1ccc(Cl)cc1Cl` (configuration not stated) the value was -0.0134; for `CCCCN1CC=CC23O[C@@H]4/C=C\CCC(C)OC(=O)C4[C@H]2C(=O)N(CCCCCO)[C@@H]3C1=O` (some centres not stated), -0.205.
For `O=C1[C@H]2C=C(Br)[C@H](C[C@@H]2c2ccccc2)[C@@]12CO2` the value was -0.172.
The compound `CN1C(=O)C2C=CC(C(O)c3cccs3)N(Nc3ccccc3)C2C1=O` (configuration not stated) displayed a composite z-score of 0.139.
With `COCCOC(=O)N1C(=O)[C@@]2(c3cc(C#CCCO)ccc31)[C@H](C(=O)Nc1nc3ccccc3s1)[C@H]1C(=O)O[C@H](c3ccccc3)[C@H](c3ccccc3)N1[C@@H]2c1ccc(OCCO)cc1`, the composite z-score came to 0.0444.
With `CC(C)(C)OC(=O)CC[C@@]12N=C(c3ccc(OCCCO)cc3)O[C@@H]1c1ccccc1N(CCS(=O)(=O)c1ccccc1)C2=O` the figure was 0.193; with `COC(=O)[C@@]1(Cc2ccccc2)[C@H]2c3cc(C(=O)N4CCCC4)n(Cc4nc5ccccc5[nH]4)c3C[C@H]2CN1C(=O)c1ccccc1`, 0.746; with `O=C1OCCC/C=C\[C@H]2OC34C=CCN(Cn5nnc6ccccc65)C(=O)[C@H]3N(CCO)C(=O)[C@@H]4C12` (some centres not stated), 0.478.
For the compound `COc1cc2c(cc1O)C(C1CC1)N(Cc1cc3c(cc1Br)OCO3)CC2` (configuration not stated), the composite z-score was -0.209.
Compound `COCCOC(=O)N1C(=O)[C@@]2(c3cc(C#CC4=CCCCC4)ccc31)[C@H](C(=O)N1CCc3cc(OC)c(OC)cc3C1)[C@H]1C(=O)O[C@H](c3ccccc3)[C@H](c3ccccc3)N1[C@@H]2c1ccc(OCCO)cc1` came in with a composite z-score of -0.119.
With `Cc1ccc(S[C@]2(C(=O)NC(C)C)CC(=O)N(Cc3ccccc3Cl)[C@@H]2c2ccc(CO)cc2I)cc1`, the composite z-score turned out to be 0.0282.
For `COCCOC(=O)N1C(=O)[C@@]2(c3cc(C#CC4=CCCCC4)ccc31)[C@H](C(N)=O)[C@H]1C(=O)O[C@H](c3ccccc3)[C@H](c3ccccc3)N1[C@@H]2c1ccc(OCCO)cc1` the value was -0.399; for `O=C1C2C=CC(C(O)C(c3ccccc3)c3ccccc3)N(n3cnnc3)C2C(=O)N1Cc1ccccc1` (configuration not stated), -0.109; for `CC(C)(C)OC(=O)CC[C@@]1(C(=O)NCCN2CCOCC2)N=C(c2ccc(OCCCO)cc2)O[C@@H]1c1ccccc1N=[N+]=[N-]`, 0.591.
Compound `CN(C)C(=O)[C@@]1(Cc2ccccc2)N=C(c2ccc(OCCCO)cc2)O[C@H]1c1ccccc1N=[N+]=[N-]` came in with a composite z-score of 0.306.
As to `Cc1ccc(S[C@]2(C(=O)NCC(F)(F)F)CC(=O)N(C(C)C)[C@@H]2c2ccc(CO)cc2I)cc1`, the composite z-score was -0.0873.
`CCOc1cc(C(O)C2C=CC3C(=O)N(c4ccccc4)C(=O)C3N2Nc2ccccc2)ccc1O` (configuration not stated): the composite z-score was -0.0371.
For `C=CCNC(=O)[C@H]1[C@@H]2C(=O)O[C@@H](c3ccccc3)[C@@H](c3ccccc3)N2[C@@H](c2ccc(OCCO)cc2)[C@]12C(=O)N(C(=O)OCCOC)c1ccccc12`, the composite z-score turned out to be 0.0316.
The compound `C=CCN1C(=O)[C@@]2(O[C@@H](CCO)[C@H]([Si](C)(C)c3ccc(OC)cc3)[C@H]2C)c2cc(NC(=O)c3ccc(OC)cc3)ccc21` registered a composite z-score of -0.0977.
`C[C@]1(C(=O)NC2CC2)c2ccccc2C(=O)N(Cc2cc(C(F)(F)F)cc(C(F)(F)F)c2)[C@H]1c1ccc(CO)cc1` came in with a composite z-score of 0.0868.
